The results in this text go back to PubChem BioAssay (NCATS).

A short description of assay [1]: Cell Viability - HUV-EC-C (AID 542).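 Also: cells exposed to compound for 40 hours; nearly all actives have a fitted effect of over 35% in size.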 Also: potency is read from the fitted curve at half-maximal effect. The essentials:
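CellTiter-Glo luminescence measured ATP loss in HUV-EC-C cells (1000/well) after 40 hr compound exposure at 37 °C, in complete culture medium. Concentration-response data were Hill-fitted to give AC50.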

A short description of assay [2]: Cell Viability - SH-SY5Y (AID 544).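 Also: cells exposed to compound for 40 hours; nearly all actives have a fitted effect of over 55% in size.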 Also: potency is read from the fitted curve at half-maximal effect.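 As to viability change, negative = cytotoxic: 0% = DMSO alone and -100% = 100 µM tamoxifen.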 The conditions noted are these: SH-SY5Y neuroblastoma cell viability; viability change, negative = cytotoxic: at 92.2 µM (top of the series). The essentials:
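Cytotoxicity measured via ATP-dependent luciferase luminescence (CellTiter-Glo) following 40 h, 37 °C exposure of 1500 SH-SY5Y cells per well. Concentration-response data were fitted with the standard Hill equation to give AC50.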

Assay [3] in a line: Cellular Toxicity (caspase-3) HepG2 (AID 654).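 Also: cells exposed to compound for 16 hours before reading; 0% = DMSO alone and 100% = caspase signal from 100 µM tamoxifen.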 Put shortly:
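Caspase 3/7 activation is measured as a luminescence increase (aminoluciferin substrate) after 16 h compound exposure of human hepatocarcinoma HepG2 cells. AC50 values are Hill fits, scaled between DMSO baseline and 100 uM tamoxifen stimulation.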

Assay [4] in a line: Cellular Toxicity (caspase-3) HUV-EC-C (AID 656).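 Also: 0% = DMSO basal and 100% = 100 µM tamoxifen.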 The essentials:
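HUV-EC-C cells (1000/well) in complete medium, compound-treated 16 h at 37 °C; caspase-3/7 activity read by Caspase-Glo 3/7 luminescence. Normalized to DMSO (basal) and 100 uM tamoxifen (100%); AC50 from Hill-equation concentration-response fits.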

Assay [5] is described as follows: Cellular Toxicity (caspase-3) BJ (AID 658).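 Also: cells exposed to compound for 16 hours; 0% = DMSO basal and 100% = 10 µM staurosporine.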 The essentials:
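Caspase-Glo 3/7 luminescence, read 1 hr after reagent at room temperature, in normal BJ fibroblasts exposed 16 hours at 37 °C. AC50 values from Hill-equation concentration-response, scaled between DMSO basal and 10 uM staurosporine as 100%.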

A short description of assay [6]: Cellular Toxicity (caspase-3) MRC-5 (AID 659).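 Also: 0% = DMSO basal and 100% = 10 µM staurosporine.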 The essentials: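 Luminescent Caspase-Glo 3/7 read-out (1 h, room temperature) after a 16 h, 37 °C compound exposure of MRC-5 lung fibroblasts at 1500 cells/well. Concentration-response AC50 from Hill equation; 0% DMSO, 100% 10 uM staurosporine.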
A short description of assay [7]: Cellular Toxicity (caspase-3) Mesangial (AID 660).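 Also: cells exposed to compound for 16 h before the caspase read.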 Also: potency is read from the fitted curve at half-maximal effect. To be noted: Potency: caspase-3 activation. The essentials:
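Caspase 3/7 activation measured by Caspase-Glo 3/7 luminescence (20 min, room temperature) following 16 h exposure of mesangial cells (1000/well); AC50 from Hill-equation fit, normalized to DMSO and 100 uM tamoxifen.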

A short description of assay [8]: Cellular Toxicity (caspase-3) N2a (AID 665).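 Also: compound exposure lasted 16 h at 37 °C before readout.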 Put shortly:
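Caspase-3/7 activation measured as luminescence from Caspase-Glo reagent (1 h, room temperature) after 16 h compound exposure of mouse N2a cells. AC50 values from Hill-equation concentration-response, scaled between DMSO and 10 uM staurosporine.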

Assay [9] is described as follows: Cellular Toxicity (caspase-3) NIH 3T3 (AID 666).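 Also: 0% = DMSO basal and 100% = 100 µM tamoxifen stimulation.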 The essentials: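 Caspase-Glo 3/7 luminescence reported caspase activation in 1000 NIH 3T3 cells/well after 16 h compound exposure at 37 C. DMSO set basal and 100 uM tamoxifen set 100% stimulation; concentration-response modeled with the Hill equation for AC50.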
A short description of assay [10]: Cell Viability - LYMP2-001 (AID 921). Also: nearly all actives have a fitted effect of over 70% in size. Also: potency is read from the fitted curve at half-maximal effect. The essentials:
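Human lymphoblastoid LYMP2-001 cells, 2500 per well, in complete medium, treated 24 h at 37 C. Viability from cellular ATP by CellTiter-Glo luminescence; AC50 from Hill-equation fits of qHTS concentration-response.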

Assay [11] is described as follows: Cell Viability - LYMP1-002 - Assay at 16 hr (AID 948). Also: potency is read from the fitted curve at half-maximal effect. The essentials: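 LYMP1-002 human lymphoblastoid cells, 2500/well, were treated with compounds for 16 hr at 37 C in complete medium. Viability was read as intracellular ATP by CellTiter-Glo luminescence, and AC50 was derived from a Hill fit to concentration-response data.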
Assay [12] is described as follows: Cell Viability - LYMP1-003 - Assay at 24 hr (AID 963). Also: potency is read from the fitted curve at half-maximal effect.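 As to viability change, negative = cytotoxic: plate controls were DMSO only for no effect and tetraoctylammonium bromide positive control for full effect.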 The essentials:
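Concentration-response qHTS: ATP loss measured by CellTiter-Glo luminescence after 24 h compound exposure at 37 C. Cells were LYMP1-003 human lymphoblastoid, 2500 per well. AC50 derived via standard Hill equation modeling.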

A short description of assay [13]: Cell Viability - LYMP2-003 (AID 965).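 Also: cells exposed to compounds for 24 h before reading; nearly all actives have a fitted effect of over 50% in size.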 Also: potency is read from the fitted curve at half-maximal effect. Put shortly: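 Human lymphoblastoid LYMP2-003 cells, 2500/well, exposed to compounds for 24 h at 37 C in complete medium. Viability read as intracellular ATP by CellTiter-Glo luminescence; AC50 from Hill-equation fits of qHTS concentration-response data.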
Assay [14] is described as follows: Cell Viability - LYMP2-015 (AID 971). Also: nearly all actives have a fitted effect of over 55% in size. Also: potency is read from the fitted curve at half-maximal effect. Put shortly:
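Cytotoxicity readout: decrease in intracellular ATP (CellTiter-Glo luminescence) in 2500 LYMP2-015 lymphoblastoid cells/well after 24 h compound exposure at 37 C. Concentration-response data fitted with the standard Hill equation to give AC50.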

The nature of assay [15]: Cell Viability - LYMP2-019 (AID 973). Also: nearly all actives have a fitted effect of over 55% in size. Also: potency is read from the fitted curve at half-maximal effect. Put shortly:
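AC50 values come from Hill-equation fits of luminescent intracellular ATP (CellTiter-Glo, 30 min, room temperature) following 24 h compound exposure at 37 C. Cells: LYMP2-019 lymphoblastoid line, 2500 per well, in complete culture medium.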

The nature of assay [16]: Cell Viability - LYMP2-016 (AID 984). Also: nearly all actives have a fitted effect of over 55% in size. Also: potency is read from the fitted curve at half-maximal effect. Put shortly:
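Human lymphoblastoid LYMP2-016 cells, 2500 per well, treated with compounds for 24 h at 37 C. Viability read as intracellular ATP by CellTiter-Glo luminescence after 30 min at room temperature; AC50 from Hill fits of concentration-response.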

Assay [17] is described as follows: Cell Viability - LYMP2-018 (AID 985). Also: nearly all actives have a fitted effect of over 50% in size. Also: potency is read from the fitted curve at half-maximal effect. Put shortly: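 Viability read as CellTiter-Glo luminescence (cellular ATP) after 24 hr compound exposure at 37 C of 2500 LYMP2-018 lymphoblastoid cells/well, pre-plated 5 hr. Hill-equation modelling gave AC50.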
Assay [18] concerns the target Tumor necrosis factor (Homo sapiens) (UniProt P01375). The assay can be described thus: qHTS assay to identify small molecules that stimulate Tumor Necrosis Factor-alpha (TNF-alpha) secretion (AID 651757; active = well fitted curve in the direction sought with a large enough effect in the signal ratio; the % refers to the signal ratio; also: 0% is about no effect). The essentials:
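Secreted TNF-alpha quantified by TR-FRET sandwich of two labeled anti-TNF-alpha antibodies, incubated 3 hr at room temperature. Preceded by 17 hr, 37 C compound treatment of THP-1 cells at 3000 cells/well.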

Assay [19] concerns the target Peroxisome proliferator-activated receptor alpha (Homo sapiens) (UniProt Q07869). Nature of the assay: qHTS assay for small molecule agonists of the peroxisome proliferator-activated receptor alpha (PPARalpha) signaling pathway (AID 651778). Also: % of control where 0% means no effect. The conditions noted are these: PathHunter PPARalpha complementation, chemiluminescence, 6 h; max response: stronger effect = higher value. Put shortly: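 Chemiluminescence from complemented enzyme reported PPARalpha activation in cells after 6 hr of compound treatment at 37 C. The detection reagent was incubated for 60 min at room temperature, and compounds were scored as agonists.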

A short description of assay [20]: qHTS assay for cell viability of the p53RE-bla HCT-116 cell line (AID 743292). Put shortly: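 ATP-based luminescent viability (CellTiter-Glo, 30 min RT) after 16 h compound treatment at 37 C of p53RE-bla HCT-116 cells, seeded at 4,000 cells/well and rested 5 h before dosing.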
For orientation: qHTS replaces the single test concentration by a dilution series.

Results filed as inconclusive are left out. Activity calls are given as the source filed them. Unless noted, calls follow the shape of the dose curve; as a rule, active = well fitted curve in the direction sought with a large enough effect; inconclusive = small, poorly fitted or top-dose-only effect, or another doubt; inactive = no such curve, though single readings can be large; an effect the other way counts as inactive or inconclusive.

Chain of Tumor necrosis factor (Homo sapiens) (P01375 whole entry, looked up): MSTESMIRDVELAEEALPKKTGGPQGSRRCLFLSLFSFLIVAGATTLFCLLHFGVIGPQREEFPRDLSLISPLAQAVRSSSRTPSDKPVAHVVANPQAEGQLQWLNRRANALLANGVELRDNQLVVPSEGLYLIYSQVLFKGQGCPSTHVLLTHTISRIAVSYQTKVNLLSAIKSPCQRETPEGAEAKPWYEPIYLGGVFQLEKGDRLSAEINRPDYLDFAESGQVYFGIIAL
Chain of Peroxisome proliferator-activated receptor alpha (Homo sapiens) (Q07869 whole entry, looked up): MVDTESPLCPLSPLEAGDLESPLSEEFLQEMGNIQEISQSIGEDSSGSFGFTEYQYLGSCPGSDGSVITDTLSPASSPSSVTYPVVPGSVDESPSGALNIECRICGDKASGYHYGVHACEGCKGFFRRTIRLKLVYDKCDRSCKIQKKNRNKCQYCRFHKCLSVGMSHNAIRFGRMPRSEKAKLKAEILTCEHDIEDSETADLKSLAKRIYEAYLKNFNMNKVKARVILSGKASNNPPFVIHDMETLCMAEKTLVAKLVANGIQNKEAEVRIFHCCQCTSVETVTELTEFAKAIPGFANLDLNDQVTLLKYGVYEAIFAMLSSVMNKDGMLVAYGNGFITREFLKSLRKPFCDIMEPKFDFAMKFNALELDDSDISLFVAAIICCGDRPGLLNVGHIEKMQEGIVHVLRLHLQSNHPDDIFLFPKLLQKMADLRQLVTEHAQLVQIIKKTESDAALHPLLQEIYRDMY

As for `O=C(O)C1C(C(=O)O)C2(Cl)C(Cl)=C(Cl)C1(Cl)C2(Cl)Cl` (stereo unspecified), the Potency entry in [1], in [2], in [7], in assay [10], in assay [11] and in assay [12] was “inactive” in each case. Also, the Potency result in [13], in assay [14], in assay [15], in assay [16], in assay [17] and in assay [18] was “inactive” throughout. The Potency entry in assay [20] was “inactive”. Besides, the compound was called inactive in [3], in assay [4], in [5], in [6], in assay [8] and in [9]. Besides, the max response in [19] is 10.1% (inactive).

With `Nc1ccccc1C(=O)OCCc1ccccc1`, the Potency entry in assay [1], in [2], in assay [7], in assay [10], in assay [11] and in [12] was “inactive” each time. Also, the Potency result in assay [13], in assay [14], in [15], in assay [16], in assay [17] and in assay [18] was “inactive” in each case. In assay [20], the Potency entry is “inactive”. The outcome in assay [3], in assay [4], in assay [5], in assay [6] and in assay [8] was inactive.

As for `O=[N+]([O-])C(Br)Br`, the Potency result in [1], in assay [7], in assay [11], in [12], in assay [18] and in assay [20] was “inactive” throughout. Also, in assay [2], the viability change, negative = cytotoxic is -98.3% (active). Further, the call in assay [3], in [4], in assay [5], in assay [6], in assay [8] and in assay [9] was inactive. The Potency is 7.94 µM (active) in assay [10]; 25.1 µM (active) in assay [13]; 10 µM (active) in [14]; 10 µM (active) in [15]; 15.8 µM (active) in [16]; 12.6 µM (active) in [17]. The max response in [19] is -3.58% (inactive).

With `Clc1ccc(C(c2ccc(Cl)cc2)C(Cl)Cl)cc1`, the Potency result in assay [1], in [10], in assay [13], in assay [14], in [15] and in assay [16] was “inactive” throughout. Besides, the Potency result in [17] and in assay [18] was “inactive” throughout. Also, the Potency in assay [2] and in assay [7] was 31.6 µM (active) throughout. Further, the compound was classed as inactive in [3], in assay [5], in assay [6] and in [9]. The max response in [19] is 16.9% (inactive).

`CC(C)CC(C)Nc1ccc(Nc2ccccc2)cc1` (stereo unspecified): the Potency is 25.1 µM (active) in [1]; 25.1 µM (active) in [2]; 15.8 µM (active) in [10]; 50.1 µM (active) in assay [11]; 50.1 µM (active) in assay [12]; 39.8 µM (active) in assay [13]. Besides, the Potency in [14] was 39.8 µM (active); in assay [15], 39.8 µM (active); in assay [16] it was 50.1 µM (active); in assay [17], 31.6 µM (active). In addition, the result in [3], in assay [4], in assay [5], in [6] and in assay [8] was inactive. Also, the Potency result in [7] and in assay [20] was “inactive” throughout. For the same compound, in assay [19], the max response is -7.88% (inactive).
